# This is a sample that favours compounds with a hit; in the whole collection about 3.6% have one here.
# TRHR PAM – TRH receptor (human) allosteric enhancement; P34981; enhancement, % at 2 µM; TRHR cells, fluo-8 calcium fluorescence, EC20 TRH enhancement; hit rate 0.66% among 360,000; in the data active = enhancement above about 30%; note: 0% is about no effect
# Target sequence (P34981 whole entry, looked up): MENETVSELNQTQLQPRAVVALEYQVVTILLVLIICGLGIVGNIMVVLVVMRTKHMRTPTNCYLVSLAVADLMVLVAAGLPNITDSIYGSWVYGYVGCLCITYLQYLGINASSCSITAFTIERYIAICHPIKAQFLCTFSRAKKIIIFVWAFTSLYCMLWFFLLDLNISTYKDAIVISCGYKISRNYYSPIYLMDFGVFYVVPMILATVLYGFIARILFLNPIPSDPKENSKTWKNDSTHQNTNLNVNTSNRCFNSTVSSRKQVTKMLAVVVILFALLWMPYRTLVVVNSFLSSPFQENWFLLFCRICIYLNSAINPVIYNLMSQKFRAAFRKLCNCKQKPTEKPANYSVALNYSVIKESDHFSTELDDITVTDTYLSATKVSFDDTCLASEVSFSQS
#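 TRHR-expressing cells loaded with fluo-8 calcium dye were read kinetically (ex 480/em 530) during compound addition, then stimulated with an EC20 of TRH (10 nM final). Enhancement of the Gq-mediated intracellular calcium response was scored.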
# D1 potentiator – enhances dopamine response at the human D1 receptor | hit rate 0.036% among 360,000 | P21728 | AID 504651 | potentiation, % at 10 µM | HEK293 TREx D1 cells, calcium flux, dopamine EC20 potentiation; in the data active = potentiation above about 30%; note: 0% is about no effect
# TRHR agonist – agonists of human TRH receptor; TRHR cells, calcium flux fluo-8, FDSS agonist mode; activation, % at 2 µM; hit rate 0.18% among 360,000; note: 0% is about no effect
#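 In this calcium-flux screen, cells bearing human TRHR are dye-loaded with fluo-8, baselined for 10 cycles, then exposed to library compounds; positive kinetic calcium responses during the agonist phase mark hits, with TRH as control.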
# D1 agonist – human D1 receptor agonism. AID 504660. HEK293 T-REx D1 cells, calcium flux, agonist mode. activation, % at 2 µM. P21728. hit rate 1% among 360,000; note: 0% is about no effect
#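 Tetracycline-induced HEK293 TREx D1 cells, force-coupled to calcium signalling, were dye-loaded with a no-wash calcium kit. Compound was pin-added after a 10 s baseline. Fluorescence was read kinetically at 1 cycle/s for 180 s, with calcium rises flagged as agonism.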
# LDHA inh – inhibitors of human lactate dehydrogenase A; purified LDHA, NADH/diaphorase-resazurin fluorescence; stronger effect = lower value; activity change, % (values are at about 110 or 230 µM); hit rate 0.15% among 480,000; in the data active = activity change below about -30%; inconclusive = mostly about -25% to -30%;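 note: plate controls were DMSO wells for no effect and wells without enzyme for full effect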
#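 Resorufin fluorescence (ex540/em590), read at 0 and 20 min after diaphorase/resazurin addition, reports the NADH left after a 5 min room-temperature reaction of 2 nM human LDH5 with 0.06 mM NADH and 0.2 mM pyruvate.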
# D1 antagonist – blocks dopamine activation of the human D1 receptor; hit rate 3.2% among 360,000; HEK293 TREx D1 cells, calcium flux, dopamine EC80; stronger effect = lower value; AID 504652; P21728; activity change, negative = inhibition, % at 10 µM; in the data active = activity change below about -30%; note: % is set by controls: 0 for no effect and ±100 for the full control effect
#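 Cells carrying a force-coupled, tetracycline-inducible human D1 receptor report calcium flux. Each well gets a 10 s baseline, compound with 180 s monitoring, then an EC80 dopamine stimulus with a second 180 s kinetic read.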
# The depositor's hits bear a star; ? = inconclusive; . = not tested or not shown. Cut-off read from the data, not from the text of the source, unless noted: active = activation above about 30%; inactive = the rest.
SMILES,TRHR PAM,D1 potentiator,TRHR agonist,D1 agonist,LDHA inh,D1 antagonist
COc1ccc(C2=Nn3c(nnc3-c3ccccc3)SC2)cc1OC,14,1,-1,1,0,3
CCc1nn(C(CC)C(=O)NCc2ccc(OC)c(OC)c2)c(=O)c2cc3oc(C)cc3n12 (stereo unspecified),41*,4,-2,1,0,41
COC(=O)CN1C(=S)N(c2ccc(Cl)cc2)C(=O)C1CC(=O)Nc1ccccc1 (stereo unspecified),23,-4,0,3,3,-32*
COc1ccc(-c2nnc(-c3cccnc3)o2)cc1OC,0,-7,0,3,5,7
COc1cccc(NC(=O)CSc2nnc3c(n2)[nH]c2ccc(C)cc23)c1,3,5,0,3,-10,-84*
COc1cc(OC)cc(-c2nc3nc(C)c(CCC(=O)Nc4ccc(C)c(C)c4)c(C)n3n2)c1,6,-3,1,3,7,-57*
COC(=O)C(CC(=O)c1ccc(Br)cc1)(Cc1ccc(Br)cc1)C(=O)OC,.,.,.,.,14,.
COc1ccc(-c2ccc(C(=O)O)c(=O)[nH]2)cc1,-3,-2,0,5,8,-30*
CS(=O)(=O)c1ccc2sc(N)nc2c1,.,.,.,.,0,.
N=c1c2c(-c3ccccc3)c(-c3ccccc3)n(Cc3ccco3)c2ncn1CCCO,5,2,-1,45*,-6,0
Cc1c(C(=O)N2CCN(c3ccccc3O)CC2)oc2c1C(=O)CC(C)(C)C2,.,.,.,.,-3,.
COC(=O)C1=CO[C@@H](C)[C@H]2CN3CCc4c([nH]c5ccccc45)[C@@H]3C[C@H]12,-10,-7,1,0,-6,-52*
CCN(CC)S(=O)(=O)c1cc(C)c(C)cc1OCC(=O)NC1CCCC1,2,-16,-1,0,-4,-34*
CCOC(=O)c1ccc(NC(=O)Cn2nc(C)c3ccccc3c2=O)cc1,30*,40*,0,0,-3,-10
O=C(Cn1ccc2cc(Br)ccc21)Nc1nccs1,.,.,.,.,0,.
O=C(NCCS(=O)(=O)c1ccc(Br)cc1)c1ccc(Cl)cc1Cl,-1,-8,-1,1,-3,-39*
CCc1ccc2nc(N=C(N)N)nc(C)c2c1,3,0,3,3,0,-16
COc1ccc(CCN2CCC(CNC(=O)c3cnn(-c4ccccc4)c3C3CCN(C(=O)OC(C)(C)C)CC3)CC2)cc1,-1,-6,3,38*,4,-4
Cc1ccc(Cl)cc1NC(=O)N1CCN(C(=O)c2nonc2N)CC1,.,.,.,.,0,.
CN1CCN(C(=O)c2cc(COc3ccccc3)on2)[C@@H](c2ccccc2)C1,3,-2,1,6,-2,3
CCN(CC)S(=O)(=O)c1cccc(-c2n[nH]c(=S)n2/N=C/c2ccc(OC(F)F)cc2)c1,-2,-9,0,1,-2,-83*
CN(CC1COc2ccccc2O1)C(=O)c1cc(COc2c(F)cccc2F)on1 (stereo unspecified),0,-3,1,18,-3,-46*
Cc1ccc(/C=C2/Sc3ccc(C(=O)N4CCN(C)CC4)cc3NC2=O)cc1,29,-24,1,17,-18,-82*
Cc1ccc(O)c(C(=O)c2cnc3c(c2)COc2ccccc2-3)c1,-2,-2,-1,2,-6,14
C=CCc1ccccc1OCc1nc2ccc(C)cc2[nH]1,7,-2,-1,21,-1,-37*
SMILES,TRHR PAM,D1 potentiator,TRHR agonist,D1 agonist,LDHA inh,D1 antagonist
COC(=O)C1=C(C)N(Cc2ccccc2)C(=O)N[C@H]1c1cccc(F)c1,.,.,.,.,-6,.
O=C(Nc1ccc(O)cc1)C1CC=CCC1 (stereo unspecified),0,-7,0,4,31,-100*
COc1ccccc1NC(=O)c1ccc(NC(=O)CSc2ncn[nH]2)cc1,-2,-4,0,3,0,-45*
O=C(Nc1ccc(Oc2cccnc2)cc1)C1CCN(Cc2cccc(Cl)c2)CC1,2,-12,1,49*,-4,-37*
O=C1CC(c2ccc(S(=O)(=O)NCc3ccncc3)cc2)CN1 (stereo unspecified),9,-3,1,2,2,-34*
COc1ccc(Cc2noc(CN3CCN(Cc4cccc(Cl)c4)CC3)n2)cc1OC,-5,-9,0,7,2,-7

# Assay outcomes from PubChem BioAssay.
